Reference: PubChem BioAssay (NCATS)
Values joined by “and” are separate entries in the source; they are usually repeats but may differ in a detail not shown here. Equal values may be shown once. Inconclusive results are not listed. Some structures have more than one record in an assay (separate samples or runs), and their calls can disagree. Active and inactive are the calls of the source. Calls come from the whole dose curve; as a rule, active = well fitted inhibition curve with a large enough effect; inconclusive = small, poorly fitted or top-dose-only effect; inactive = flat fitted curve, though single readings scatter.

system: HEK293; assay: Cytotoxic Profiling of Annotated Libraries Using Quantitative High-Throughput Screening (AID 1296008); conditions: Five cell lines viability, CellTiter-Glo ATP luminescence, 48-72 h; max response: active compounds read low; note: nearly all actives have a fitted effect of over 60% in size
Text: Cell-based phenotypic screening is a commonly used approach to discover biological pathways, novel drug targets, chemical probes and high-quality hit-to-lead molecules. Many hits identified from high-throughput screening campaign are ruled out through a series of follow-up potency, selectivity/specificity, and cytotoxicity assays. Prioritization of molecules with little or no cytotoxicity for a more in-depth downstream evaluation influence the future direction of projects, so cytotoxicity profiling of the screening libraries at early stage is essential for increasing the likelihood of candidate success. […] For the annotated library, we also examined the primary targets and mechanistic pathways regularly associated with cell death. To our knowledge, this is the first study to use high-throughput screening to profile large libraries for cytotoxicity assessment in both normal and cancer cell lines. In summary, the results generated here constitutes a valuable resource for the scientific community and provides insight on identifying cytotoxic compounds with particular mechanisms of action, and prioritizing compounds with suitable cytotoxicity profile for further evaluation.
A pintool (Kalypsys) was used to transfer 23 nL of compound solution to the 1536-well assay plates. After 48 or 72 hr incubation at 37 degree Celsius, 5% CO2 and 95% humidity, 2.5 uL of CellTiter-Glo (Promega) was dispensed into each well using a dispenser (Aspect Automation, St. Paul, MN) with solenoid valves (Lee Valves, Westbrook CT). Plates were left at room temperature for 10 min before imaging the ATP-coupled luminescence using a ViewLux microplate imager (PerkinElmer, Waltham, MA).
% is set by controls: 0 for no effect and ±100 for the full control effect; potency is the fitted concentration of half-maximal effect.

`Nc1ccc(-c2ccc3ncc4ccc(=O)n(-c5cccc(C(F)(F)F)c5)c4c3c2)cn1` was tested. Which Potency did it give?
Its Potency is 0.0132 µM (active).

For `CNc1nc(Nc2ccc(C(=O)N3CCOCC3)cc2OC)ncc1Cl`, which max response is on record?
Its max response is 3.56% (inactive) and -22.4% (inactive).

How did the max response turn out when `CO[C@H]1C=CO[C@@]2(C)Oc3c(C)c(O)c4c(O)c(c(C=NN5CCN(C)CC5)c(O)c4c3C2=O)NC(=O)C(C)=CC=C[C@H](C)[C@H](O)[C@@H](C)[C@@H](O)[C@@H](C)[C@H](OC(C)=O)[C@H]1C` was run?
The max response was 3.97% (inactive).

With `COc1cc(F)c(C(C)C)cc1-c1ccc(C(F)(F)F)cc1CN1C(=O)O[C@H](c2cc(C(F)(F)F)cc(C(F)(F)F)c2)[C@@H]1C` as the molecule, how does the max response read?
The max response was 0.948% (inactive).

For `CN1[C@H]2CC[C@H]1CC(OC(=O)c1c[nH]c3ccccc13)C2` (stereo not given in full), which max response is on record?
The max response was -1.65% (inactive).

How did the max response turn out when `CC=C(C(=CC)c1ccc(O)cc1)c1ccc(O)cc1` was run?
Its max response is -14% (inactive).

How did the max response turn out when `Cc1nc(C(=O)NCC(=O)O)c(O)c2ccc(Oc3ccccc3)cc12` was run?
The max response was -3.39% (inactive) and -0.739% (inactive).

How did the max response turn out when `Cc1cc(C(C)Nc2ccccc2)c2nc(N3CCOCC3)cc(=O)n2c1` (stereo not given) was run?
Its max response is -5.74% (inactive) and -23.1% (inactive).

Which Potency does the source give for `O=C(O)Cc1cccc(OCCCN(Cc2cccc(C(F)(F)F)c2Cl)CC(c2ccccc2)c2ccccc2)c1` here?
The Potency was 16.6 µM (active).

Which results are given for `CCN1C[C@H](C)n2c(c(O)c3c(=O)n(Cc4ccc(F)c(Cl)c4)nc(C(=O)NC)c32)C1=O`?
max response: 1.12% (inactive); outcome: inactive

With `C[C@H]1COC2=C1C(=O)C(=O)c1c2ccc2c1CCCC2(C)C` as the molecule, how does the max response read?
The max response was -0.441% (inactive).

For `O=c1[nH]nc(OCCCc2ccc(Cl)cc2)c(NCc2cccnc2)c1Br`, which Potency is on record?
Its Potency is 3.32 µM (active) and 7.31 µM (active).

How did the max response turn out when `O=C(c1ccc(C(=O)N2CCC(N3CCCC3)CC2)c(Nc2ccccc2)c1)N1CCC(N2CCCC2)CC1` was run?
The max response was -1.83% (inactive) and -8.97% (inactive).

Which Potency does the source give for `COc1c(C)c2c(c(O)c1CC=C(C)CCC(=O)OCCN1CCOCC1)C(=O)OC2` here?
The Potency was 3.72 µM (active).

With `Cc1cc(-c2ncc(CC(=O)Nc3ccc(-c4cnccn4)cn3)cc2C)ccn1` as the molecule, how does the Potency read?
The Potency was 9.35 µM (active) and 8.2 µM (active).

`CCC=CC[C@H]1C(=O)CC[C@@H]1CC(=O)OC` was tested. Which max response did it give?
The max response was 3.57% (inactive).

Which Potency does the source give for `Cc1cccc(Nc2nc(N[C@@H]3CCCC[C@H]3N)ncc2C(N)=O)c1` here?
Its Potency is 14.8 µM (active).

Which max response does the source give for `O=C(O)c1ccc(O)c2ncc(N3CCOCC3)cc12` here?
Its max response is 4.93% (inactive).

With `COc1ccc(-c2cc3nccn3c(Nc3ncccc3C(N)=O)n2)cc1OC` as the molecule, how does the Potency read?
Its Potency is 1.48 µM (active) and 5.8 µM (active).

For `CC(NCCc1ccc(O)cc1)C(O)c1ccc(O)cc1` (stereo not given), which max response is on record?
The max response was 3.14% (inactive).

Which Potency does the source give for `CCNC(=O)c1noc(-c2cc(C(C)C)c(O)cc2O)c1-c1ccc(CN2CCOCC2)cc1` here?
The Potency was 46.9 nM (active) and 9.2 nM (active).

How did the max response turn out when `N#CC(c1ccc(Cl)cc1)c1c(Cl)cc(-n2ncc(=O)[nH]c2=O)cc1Cl` (stereo not given) was run?
The max response was -4.97% (inactive).

For `Cc1ccccc1C(C(=O)NC1CCCCC1)N(C(=O)CNc1ccc(C#N)cc1)c1cccc(F)c1` (stereo not given), which outcome is on record?
Its outcome is “inactive”.

And the max response?
Its max response is -1.85% (inactive).

For `CC(C)CN(C[C@H](O)[C@H](Cc1ccccc1)NC(=O)O[C@H]1CCOC1)S(=O)(=O)c1ccc(N)cc1`, which max response is on record?
The max response was -14.4% (inactive).

How did the max response turn out when `CN1CCN2c3ncccc3Cc3ccccc3C2C1` (stereo not given) was run?
The max response was -5% (inactive).

How did the outcome turn out when `COc1ccnc(CS(=O)c2nc3ccc(OC(F)F)cc3[nH]2)c1OC` (stereo not given) was run?
Its outcome is “inactive”.

For `CS(=O)(=O)c1ccc(C2=C(c3ccccc3)C(=O)OC2)cc1`, which outcome is on record?
The outcome was “inactive”.

With `CC(C)CN(C[C@@H](O)[C@H](Cc1ccccc1)NC(=O)O[C@H]1CO[C@H]2OCC[C@H]21)S(=O)(=O)c1ccc(N)cc1` as the molecule, how does the max response read?
The max response was -18.9% (inactive).

`COc1cc([C@H]2Oc3cc([C@H]4Oc5cc(O)cc(O)c5C(=O)[C@H]4O)ccc3O[C@H]2CO)ccc1O` was tested. Which max response did it give?
Its max response is -13.7% (inactive).

With `COc1nccc(-c2c(-c3ccc(F)cc3)ncn2C2CCNCC2)n1` as the molecule, how does the max response read?
The max response was -20% (inactive).

What about the Potency of the same molecule?
Its Potency is 3.32 µM (active).

Which Potency does the source give for `COc1ccc2cc1Oc1ccc(cc1)C[C@H]1c3cc(c(OC)cc3CCN1C)Oc1c(OC)c(OC)cc3c1[C@H](C2)N(C)CC3` here?
Its Potency is 11.8 µM (active).

Which Potency does the source give for `C=CCc1cccc(C=NNC(=O)CN2CCN(Cc3ccccc3)CC2)c1O` here?
The Potency was 13.2 µM (active).

How did the max response turn out when `Cc1ccc(S(=O)(=O)Nc2nc3ccccc3nc2Nc2ccc3nsnc3c2)cc1` was run?
The max response was 4.32% (inactive).

Which max response does the source give for `CC(=O)NCCC(=O)N[C@@H](CCC(N)=O)C(=O)N[C@@H](CO)C(=O)N[C@@H](CCC(N)=O)C(=O)N[C@@H](CCC(N)=O)C(=O)N[C@H](C(=O)N[C@@H](Cc1ccccc1)C(=O)N[C@]1(C)CCCCCCC=CCCC[C@@](C)(C(=O)N[C@@H](CCC(N)=O)C(=O)N[C@@H](CC(N)=O)C(N)=O)NC(=O)[C@H](CC(C)C)NC(=O)[C@H](CC(C)C)NC(=O)[C@@H](CCCNC(=N)N)NC(=O)[C@H](Cc2c[nH]c3ccccc23)NC(=O)[C@H](CC(C)C)NC(=O)[C@H](CC(N)=O)NC1=O)[C@H](C)O` here?
Its max response is -2.69% (inactive).

How did the outcome turn out when `COc1cc2ncnc(Nc3cc(Br)c(O)c(Br)c3)c2cc1OC` was run?
The outcome was “inactive”.

And the max response?
Its max response is 0.846% (inactive).

Which outcome does the source give for `C[C@@H](O)[C@H]1C(=O)N2C(C(=O)OCOC(=O)C(C)(C)C)=C(SC3CN(C4=NCCS4)C3)[C@H](C)[C@H]12` here?
The outcome was “inactive”.
